Laboratory results reported in PubChem BioAssay (NCATS).
Results filed as inconclusive are left out. Active and inactive are the calls of the source. Calls come from the whole dose curve; as a rule, active = well fitted inhibition curve with a large enough effect; inconclusive = small, poorly fitted or top-dose-only effect, or effect the other way; inactive = flat fitted curve, though single readings scatter.

Experiment: qHTS for Inhibitors of Plasmodium falciparum (CP250) proliferation (AID 504320)
Conditions: P. falciparum CP250 in erythrocytes, SYBR Green DNA, 72 h; series mostly up to 6.7 µM; activity change, negative = inhibition: at the top concentration
From the text: Plasmodium falciparum is a virulent malarial parasite that kills 1-2 million people worldwide each year. Malaria not only inflicts tremendous suffering and morbidity on the human population, but has dramatically influenced the course of civilization with profound sociological and economic implications (Shah, S. 2010). Transmitted by mosquitoes, the sporozoite form of the parasite enters the blood stream to infect hepatocytes, where they become merozoites that infect red blood cells (erythrocytes). Within erythrocytes, merozoites begin a […] cycle of growth and division, after which the parasite is released to infect new red blood cells. Gametocytes, which form within erythrocytes as well, circulate in the bloodstream and are ingested by the mosquito, thereby completing the life cycle (see CDC website). To profile malarial lines for differential chemical responses and to identify inhibitors of malarial growth, an assay that measures P. falciparum growth and replication within erythrocytes was employed. This assay uses a DNA binding fluorescent dye (SYBR Green) to detect parasite DNA following cell lysis. Because mature erythrocytes lack DNA, only Plasmodium-derived DNA is detected. The P. falciparum line cp250, derived from a malarial isolate from Cambodia, (Mu, J., et al. 2010) was added to the panel of lines, Dd2, HB3, 7G8 and GB4 in this study. Laboratory of Assay Development and Screening Technology [ADST] and NIH Chemical Genomics Center [NCGC] Boston University, Chemistry Department, Center for Chemical Methodology and Library Development [CMLD-BU] NIH National Institute of Allergy and Infectious Diseases [NIAID]
ADST Assay Protocol Summary: The 1536-well SYBR Green viability assay was based on the method of Bennett et al (2004) and described previously in 1536-well format (Yuan J., et al. 2009). For screening 3 ul culture medium was dispensed into 1536 well black clear bottom plates (Aurora Biotechnologies) using a Multidrop Combi (Thermo Fisher Scientific Inc.), 23 nL compounds in DMSO were added by a pin transfer (Cleveland, P.H. and Koutz, P.J, 2005) using a pin tool-based delivery system (Kalypsys), and 5 ul of erythrocytes infected with P. falciparum one of five lines (cp250, Dd2, HB3, 7G8 or GB4, 0.3% parasitemia, 2.5% hematocrit final concentration) were added. The plates were incubated at 37C in a humidified incubator in 5% CO2 for 72 h, and 2 ul lysis buffer (20 mM Tris HCl, 10 mM EDTA, 0.16% saponin, 1.6% triton X, 10X SYBR Green I (supplied as 10,000X final concentration by Invitrogen) was added to each well. The plates were mixed for 25 sec with gentle shaking and incubated overnight at room temperature in the dark. The following morning, fluorescence intensity at 485(14) nm excitation and 535(25) nm emission wavelengths was measured on an EnVision (Perkin Elmer) plate reader. Plate reads were normalized relative to the control inhibitor (0.29 uM artemisinin) and vehicle (DMSO) wells present on each plate and then corrected by an algorithm using vehicle-only control plates at the beginning and end of the compound plate stack. References Shah, S. (2010). The Fever: how malaria has ruled humankind for 500,000 years. New York, Sarah Crichton Books. CDC web site, http://www.cdc.gov/malaria/about/biology/index.html Mu, J., Myers, R.A., Jiang, H., Liu, S., Ricklefs, S., Waisberg, M., Chotivanich, K., Wilairatana, P., Krudsood, S., White, N.J., et Plasmodium falciparum genome-wide scans for positive selection, recombination hot spots and resistance to antimalarial drugs Nature Genetics 2010, 42, pp 268-271 Bennett TN, Paguio, M., Gligorijevic, B., Seudieu, C., Kosar, A. D., Davidson, E., and Roepe, P. D. Novel, rapid, and inexpensive cell-based quantification of antimalarial drug efficacy Antimicrobial Agents Chemother. 2004, 48(5): pp 1807-10 Yuan J, Johnson RL, Huang RL, Wichterman J, Jiang HY, Hayton K, Fidock DA, Wellems TE, Inglese J, Austin CP, Su XZ. […]
Potency is the fitted concentration of half-maximal effect.

Row | Structure (SMILES) | Potency | activity change, negative = inhibition
1 | COc1cccc(CC(=O)N2CCc3nc(COc4ccccc4)c4c(c3C2)CO[C@@H](C)C4)c1 | inactive | 
2 | COc1cccc([C@@H]2Oc3ccc(Br)cc3C(=O)[C@@H]2OC(=O)N[C@H](C)C2CCCCC2)c1 |  | 2.76% (inactive)
3 | CCCCc1cc2c(cn1)=C(OC(=O)c1ccco1)C(C)(OC(=O)CC)C(=O)C=2 (stereo not given) | inactive | 
4 | COC(=O)C1=C(C(=O)OC)[C@@H]2N(Cc3ccccc3)c3ccccc3[C@@]23C[C@@H](C(=O)OC)N(C(=O)c2cc(C)oc2C)C3=N1 | inactive | 
5 | C[C@H]1COC(=O)[C@H](Cc2ccccc2)NC(=O)[C@@H](C)COC(=O)[C@H](Cc2ccccc2)NC1=O |  | 0.591% (inactive)
6 | O=C1Nc2ccccc2[C@@]12O[C@H](COc1ccccc1)CC1=C2CCC1 |  | -17.3% (inactive)
7 | COC1=C[C@H](C(=O)NC2CCN(Cc3ccccc3)CC2)C(C)C(c2ccccc2)CC1=O (stereo not given in full) |  | -5.57% (inactive)
8 | COC(=O)[C@H]1[C@@H](c2ccccc2)NC(=O)N(CCc2cc(OC)c(OC)c(OC)c2)[C@@H]1C |  | -2.11% (inactive)
9 | COc1ccc(-c2nc(-c3ccccc3)oc2NC2CCCCC2)cc1 |  | -1.3% (inactive)
10 | COCC(=O)N1CCc2nc(-c3ccccc3)c3c(c2C1)CO[C@@H](C)C3 | inactive | 
11 | C=CC[C@@]1(c2ccccc2)Oc2ccccc2-c2nc3ccccc3nc21 |  | 0.358% (inactive)
12 | CCN1C(=O)NC(c2cccc(C(F)(F)F)c2)C(C(C)=O)=C1C (stereo not given) |  | -2.73% (inactive)
13 | C[C@@H]1CC2CCC[C@@H]2[C@]2(O1)C(=O)Nc1cccc(Br)c12 (stereo not given in full) |  | -2.82% (inactive)
14 | CC(C)CON=C1C[C@@H](O)[C@@H](O)[C@@H]2[C@H]3C(=O)N([C@@H](C)c4ccccc4)C(=O)[C@@H]3CC[C@H]12 |  | -3.67% (inactive)
15 | COc1ccc(N2C(=O)N3[C@H](c4ccccc4)[C@@H](C)C[C@H]4c5ccccc5C[C@]43C2=O)cc1 |  | 3.4% (inactive)
16 | COC[C@H]1O[C@H](c2ccccc2)C=C[C@H]1OCC=C(C)C |  | 0.221% (inactive)
17 | COc1ccc(C=CNC(=O)Cc2ccc(OC)c(OC)c2)cc1 |  | -0.911% (inactive)
18 | COC(=O)C=P(c1ccccc1)(c1ccccc1)c1ccccc1 |  | 4.28% (inactive)
19 | C=CCNC(=O)[C@H]1C=C(OC)C(=O)C[C@H](c2ccccc2)[C@H]1C |  | 5.28% (inactive)
20 | CCOC(=O)CN1C(=O)C2(CC(C)=C[C@@H](C)O2)c2c(Br)cccc21 (stereo not given in full) |  | 5.76% (inactive)

Row | Structure (SMILES) | Potency | activity change, negative = inhibition
21 | COc1cccc([C@@H]2Oc3ccc(Br)cc3C(=O)[C@@H]2OC(=O)N[C@H]2CCCc3ccccc32)c1 |  | 5.26% (inactive)
22 | C=C(C(C)=O)C(O)c1ccco1 (stereo not given) |  | -6.87% (inactive)
23 | COC(=O)C1=C(C)N(Cc2ccccc2)C(=NCc2cc(OC)c(OC)c(OC)c2)NC1CCc1ccccc1 (stereo not given) | 1.07 µM (active) | 
24 | CCCCC1=CC2=C(c3ccco3)C(=O)C(C)(OC(=O)c3ccc(OC)cc3)C(=O)C2=CN1Cc1ccc2c(c1)OCO2 (stereo not given) | inactive | 
25 | COC(=O)N[C@H](CC(C)=O)c1cccc(C(F)(F)F)c1 |  | -1.2% (inactive)
26 | O=P1(O)Oc2c(c(-c3ccccc3)cc3ccc4ccccc4c23)-c2c(-c3ccccc3)cc3ccc4ccccc4c3c2O1 |  | -2.6% (inactive)
27 | COc1ccc(-c2nc3c(c4c2C[C@H](c2ccccc2)OC4)CN(C(=O)c2cccnc2)CC3)c(C)c1 | inactive | 
28 | CC(=O)OC[C@H]1O[C@H](CCON=C(C)CCN2CCc3nc(-c4ccccc4)c(-c4ccccc4)cc3C2)C=C[C@H]1OC(C)=O |  | -17.2% (inactive)
29 | C=CCN1C=C2C(=O)C(C)(OC(=O)C3CCCC3)C(=O)C=C2C=C1c1ccsc1 (stereo not given) | inactive | 
30 | N#Cc1ccc2c(c1)C[C@]1(CCCCN3C(=O)c4ccccc4C3=O)OC3=C(C(=O)OC4(CCCCC4)C3)[C@H]2O1 |  | -9.68% (inactive)
31 | CCCCc1cc2c(cn1)=C(OC(=O)c1cnc3ccccc3n1)C(C)(OC(=O)CC)C(=O)C=2 (stereo not given) | inactive | 
32 | COc1ccc(OC[C@H]2CN3[C@H](c4ccc(Br)cc4)[C@H](C)CC[C@H]3C(=O)O2)cc1 |  | 0.0584% (inactive)
33 | Cc1cccc(C)c1Nc1oc(-c2ccccc2)nc1C(C)(C)C |  | -1.8% (inactive)
34 | COC(=O)N[C@@H](C=Cc1ccccc1)C[N+](=O)[O-] |  | -1.75% (inactive)
35 | C=C(Nc1ccc(OC)cc1)C(=O)OC |  | 6.26% (inactive)
36 | CCN1C(=NCc2ccc(OC)cc2)NC(c2ccccc2)C(C(=O)OC)=C1C (stereo not given) |  | -18.8% (inactive)
37 | CC1=C[C@H]2c3ccccc3C[C@H]2CO[C@]12C(=O)N(Cc1ccc(Br)cc1)c1ccccc12 |  | -17.8% (inactive)
38 | COc1ccc2c(c1)O[C@H](c1ccc3c(c1)OCO3)[C@@H](OC(=O)Nc1ccc(C)c(Br)c1)C2=O |  | 3.05% (inactive)
39 | CCOC(=O)c1c(C(=O)OCC)c2c3ccccc3cc(C)n2c1C(=O)OC |  | 5.45% (inactive)
40 | C=C(C#Cc1ccc(OC)cc1)CCN1C=C(C(=O)OCC)C(c2ccccc2)NC1=O (stereo not given) |  | 4.54% (inactive)
